The record followed here is the supplement of paper PMC10849652.

The full data set covers some 8,800 targets. This sample favours those with a hit. About 0.5% of all pairs of compound and target were hits.

Sequence of UniProt Q9Y4R8 (Q9Y4R8 whole entry, looked up): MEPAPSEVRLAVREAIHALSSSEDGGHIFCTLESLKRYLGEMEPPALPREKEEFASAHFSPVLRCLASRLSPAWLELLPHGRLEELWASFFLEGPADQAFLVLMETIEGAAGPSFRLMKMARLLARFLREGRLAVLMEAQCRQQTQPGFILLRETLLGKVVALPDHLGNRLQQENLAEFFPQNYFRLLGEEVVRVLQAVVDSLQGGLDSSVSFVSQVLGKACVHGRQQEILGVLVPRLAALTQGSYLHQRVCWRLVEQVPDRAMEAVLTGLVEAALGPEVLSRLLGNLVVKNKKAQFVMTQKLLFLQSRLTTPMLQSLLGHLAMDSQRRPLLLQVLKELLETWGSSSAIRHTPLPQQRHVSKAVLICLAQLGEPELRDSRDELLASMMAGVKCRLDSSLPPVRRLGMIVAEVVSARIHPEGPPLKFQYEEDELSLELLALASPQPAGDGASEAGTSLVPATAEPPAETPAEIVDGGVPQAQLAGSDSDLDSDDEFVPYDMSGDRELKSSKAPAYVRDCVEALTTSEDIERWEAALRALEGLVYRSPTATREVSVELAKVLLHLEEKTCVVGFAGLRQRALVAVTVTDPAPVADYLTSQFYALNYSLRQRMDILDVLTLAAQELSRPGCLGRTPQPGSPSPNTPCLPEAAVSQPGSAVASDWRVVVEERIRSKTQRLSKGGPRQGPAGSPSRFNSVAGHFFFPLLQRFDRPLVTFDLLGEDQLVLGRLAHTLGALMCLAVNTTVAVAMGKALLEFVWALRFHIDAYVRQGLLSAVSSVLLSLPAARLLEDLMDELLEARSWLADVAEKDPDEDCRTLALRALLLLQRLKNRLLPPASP
Sequence of UniProt Q9UNY4 (Q9UNY4 whole entry, looked up): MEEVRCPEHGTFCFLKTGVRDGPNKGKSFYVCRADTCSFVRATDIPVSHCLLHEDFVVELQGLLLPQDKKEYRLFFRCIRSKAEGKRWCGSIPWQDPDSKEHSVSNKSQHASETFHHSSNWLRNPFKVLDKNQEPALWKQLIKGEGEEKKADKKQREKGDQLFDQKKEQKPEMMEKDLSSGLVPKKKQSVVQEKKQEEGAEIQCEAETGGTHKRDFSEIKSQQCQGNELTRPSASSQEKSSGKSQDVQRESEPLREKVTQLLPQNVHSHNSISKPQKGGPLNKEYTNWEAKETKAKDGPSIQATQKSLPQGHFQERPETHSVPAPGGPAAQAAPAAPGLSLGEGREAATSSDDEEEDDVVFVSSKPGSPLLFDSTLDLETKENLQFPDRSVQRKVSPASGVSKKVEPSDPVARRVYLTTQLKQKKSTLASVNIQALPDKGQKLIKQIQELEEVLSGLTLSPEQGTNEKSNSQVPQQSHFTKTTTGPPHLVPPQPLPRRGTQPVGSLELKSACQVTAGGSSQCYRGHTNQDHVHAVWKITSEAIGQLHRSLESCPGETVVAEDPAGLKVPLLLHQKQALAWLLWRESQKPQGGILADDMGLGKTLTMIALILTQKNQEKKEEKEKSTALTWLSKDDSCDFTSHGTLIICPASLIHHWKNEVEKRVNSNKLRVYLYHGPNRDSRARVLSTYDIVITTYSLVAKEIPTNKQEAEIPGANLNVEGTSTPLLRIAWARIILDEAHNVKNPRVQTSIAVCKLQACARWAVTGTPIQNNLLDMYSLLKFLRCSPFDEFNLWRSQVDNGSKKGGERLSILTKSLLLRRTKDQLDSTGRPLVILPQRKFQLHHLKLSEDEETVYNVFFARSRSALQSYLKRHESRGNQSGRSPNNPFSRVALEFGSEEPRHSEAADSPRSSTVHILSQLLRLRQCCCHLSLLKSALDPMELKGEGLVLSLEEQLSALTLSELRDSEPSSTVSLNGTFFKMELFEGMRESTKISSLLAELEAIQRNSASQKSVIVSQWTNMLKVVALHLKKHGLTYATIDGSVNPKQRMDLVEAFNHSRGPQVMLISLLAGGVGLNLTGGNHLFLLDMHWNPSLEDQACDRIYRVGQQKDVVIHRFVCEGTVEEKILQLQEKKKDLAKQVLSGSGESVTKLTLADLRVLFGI
Sequence of UniProt Q6NXR4 (Q6NXR4 whole entry, looked up): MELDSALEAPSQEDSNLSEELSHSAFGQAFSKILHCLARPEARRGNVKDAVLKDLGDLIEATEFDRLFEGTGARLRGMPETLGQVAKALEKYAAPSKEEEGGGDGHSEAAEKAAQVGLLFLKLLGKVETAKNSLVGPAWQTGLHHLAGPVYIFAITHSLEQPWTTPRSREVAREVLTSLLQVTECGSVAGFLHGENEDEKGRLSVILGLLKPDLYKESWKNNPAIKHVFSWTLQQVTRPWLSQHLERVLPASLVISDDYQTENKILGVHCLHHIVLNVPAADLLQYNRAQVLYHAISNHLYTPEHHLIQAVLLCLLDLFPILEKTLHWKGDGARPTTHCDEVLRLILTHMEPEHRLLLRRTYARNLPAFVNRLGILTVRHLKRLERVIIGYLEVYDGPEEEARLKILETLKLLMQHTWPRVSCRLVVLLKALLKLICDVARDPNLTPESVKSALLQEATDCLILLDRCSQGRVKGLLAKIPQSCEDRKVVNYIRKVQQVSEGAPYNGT
Sequence of UniProt O60701 (O60701 whole entry, looked up): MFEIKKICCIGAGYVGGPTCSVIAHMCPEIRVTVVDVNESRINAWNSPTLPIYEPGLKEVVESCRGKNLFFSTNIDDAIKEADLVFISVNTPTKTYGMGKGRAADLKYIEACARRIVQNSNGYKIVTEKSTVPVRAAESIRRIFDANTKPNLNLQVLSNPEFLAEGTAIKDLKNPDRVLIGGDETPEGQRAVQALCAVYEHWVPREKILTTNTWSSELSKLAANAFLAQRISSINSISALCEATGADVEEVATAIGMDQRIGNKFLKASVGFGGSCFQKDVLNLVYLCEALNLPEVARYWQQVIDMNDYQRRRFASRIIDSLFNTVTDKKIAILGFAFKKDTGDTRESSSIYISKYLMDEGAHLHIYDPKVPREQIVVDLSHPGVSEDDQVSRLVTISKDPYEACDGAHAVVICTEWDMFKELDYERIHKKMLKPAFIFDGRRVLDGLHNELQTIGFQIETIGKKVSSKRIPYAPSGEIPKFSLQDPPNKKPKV
Sequence of UniProt P48553 (P48553 whole entry, looked up): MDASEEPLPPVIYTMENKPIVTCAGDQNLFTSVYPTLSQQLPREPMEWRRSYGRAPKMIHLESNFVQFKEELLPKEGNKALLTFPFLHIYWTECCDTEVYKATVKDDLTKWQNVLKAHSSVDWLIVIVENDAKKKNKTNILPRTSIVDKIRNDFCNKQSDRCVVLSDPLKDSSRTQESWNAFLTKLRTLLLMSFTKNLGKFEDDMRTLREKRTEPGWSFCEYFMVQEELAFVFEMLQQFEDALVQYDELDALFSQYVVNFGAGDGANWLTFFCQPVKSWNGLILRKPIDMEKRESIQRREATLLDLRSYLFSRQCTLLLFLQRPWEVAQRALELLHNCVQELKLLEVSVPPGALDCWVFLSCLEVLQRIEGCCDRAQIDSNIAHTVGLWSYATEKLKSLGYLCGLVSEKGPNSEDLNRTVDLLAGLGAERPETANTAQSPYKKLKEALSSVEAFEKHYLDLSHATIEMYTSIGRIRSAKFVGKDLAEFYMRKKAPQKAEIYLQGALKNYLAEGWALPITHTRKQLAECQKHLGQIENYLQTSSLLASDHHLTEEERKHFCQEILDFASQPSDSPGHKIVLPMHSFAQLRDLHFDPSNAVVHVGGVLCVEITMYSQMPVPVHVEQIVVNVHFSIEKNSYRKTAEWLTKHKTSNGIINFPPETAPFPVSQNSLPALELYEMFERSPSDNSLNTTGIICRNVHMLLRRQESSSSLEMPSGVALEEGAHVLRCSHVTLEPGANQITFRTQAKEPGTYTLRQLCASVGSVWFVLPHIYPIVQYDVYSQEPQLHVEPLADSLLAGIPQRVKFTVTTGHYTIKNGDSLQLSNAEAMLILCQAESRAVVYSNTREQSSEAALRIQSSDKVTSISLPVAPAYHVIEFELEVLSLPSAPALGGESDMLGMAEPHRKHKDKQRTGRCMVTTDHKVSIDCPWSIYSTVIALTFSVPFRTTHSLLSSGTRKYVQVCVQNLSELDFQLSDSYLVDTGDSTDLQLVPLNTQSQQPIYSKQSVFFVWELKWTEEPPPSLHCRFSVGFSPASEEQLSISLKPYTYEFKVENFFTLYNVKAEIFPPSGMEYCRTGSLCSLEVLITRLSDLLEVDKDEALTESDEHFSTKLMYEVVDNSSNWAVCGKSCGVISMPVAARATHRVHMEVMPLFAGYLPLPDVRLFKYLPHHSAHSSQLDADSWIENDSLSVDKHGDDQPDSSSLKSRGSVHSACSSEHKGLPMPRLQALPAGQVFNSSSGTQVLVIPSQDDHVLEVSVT
Sequence of UniProt Q9UHD2 (Q9UHD2 whole entry, looked up): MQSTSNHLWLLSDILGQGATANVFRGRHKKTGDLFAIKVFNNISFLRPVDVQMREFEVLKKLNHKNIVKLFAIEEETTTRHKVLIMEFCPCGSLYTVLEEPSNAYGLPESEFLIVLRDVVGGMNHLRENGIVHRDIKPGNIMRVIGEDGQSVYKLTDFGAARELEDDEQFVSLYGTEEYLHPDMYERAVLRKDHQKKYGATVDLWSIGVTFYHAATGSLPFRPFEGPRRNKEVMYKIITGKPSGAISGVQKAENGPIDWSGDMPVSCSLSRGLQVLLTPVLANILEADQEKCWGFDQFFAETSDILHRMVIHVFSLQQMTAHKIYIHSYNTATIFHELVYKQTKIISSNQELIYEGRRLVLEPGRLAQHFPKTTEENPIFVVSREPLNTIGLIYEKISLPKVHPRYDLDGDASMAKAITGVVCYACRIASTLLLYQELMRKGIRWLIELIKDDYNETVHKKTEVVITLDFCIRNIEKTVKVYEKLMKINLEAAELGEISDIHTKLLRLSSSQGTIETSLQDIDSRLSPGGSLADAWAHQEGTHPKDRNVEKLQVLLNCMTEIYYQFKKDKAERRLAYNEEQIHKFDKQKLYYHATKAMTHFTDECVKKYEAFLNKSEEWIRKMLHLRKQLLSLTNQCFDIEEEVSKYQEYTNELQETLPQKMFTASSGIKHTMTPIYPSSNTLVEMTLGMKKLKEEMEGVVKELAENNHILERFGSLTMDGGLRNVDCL

Compound in this assay: C1=CC=C(C=C1)[C@H](COC2=CC3=C(C=C2)NC(=O)N3)NC(=O)C4=CC=CN(C4=O)CC5=CC(=C(C=C5)F)F
As to the kind of experiment: log2 fold change, soluble protein after heating vs DMSO (PISA); higher = thermal stabilisation; K562 lysate, 10 uM; active = over 0.2 and 3.5 SD of the protein, either way, in both replicates (recomputed). The gist of the method: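 K562 pellets were dounce-homogenised in PBS pH 7.4 with 1 mM MgCl2, and the crude extract at 1 mg/mL protein was treated with 10 μM compound for 30 min. Aliquots were heated for 3 min across 48°C-58°C, pooled, and brought to 0.5% NP-40 at 4°C; soluble protein was the supernatant after 21,000xg for 90 min. Soluble protein was quantified by TMTpro 16plex LC-MS/MS with channel sums equalised, and reported as log2 fold change in thermal stability against DMSO controls, with values from duplicates.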
Consider THEMIS2 (UniProt Q5TEJ8), for which the log2 fold change is 0.046 (inactive).

On to UBAP2 (UniProt Q5T6F2), for which the log2 fold change is -0.019 (inactive).

Regarding TOPBP1 (UniProt Q92547), the log2 fold change is 0.012 (inactive).

Take TTF2 (UniProt Q9UNY4): the log2 fold change is -0.092 (inactive).

With TMEM161B (UniProt Q8NDZ6), the log2 fold change was -0.07 (inactive).

Turning to TRIP13 (UniProt Q15645), the log2 fold change is 0.006 (inactive).

For the target TRMT12 (UniProt Q53H54), the log2 fold change was 0.104 (inactive).

Take TUBB6 (UniProt K7ES63): the log2 fold change is -0.115 (inactive).

As for TBK1 (UniProt Q9UHD2), the log2 fold change was -0.012 (inactive).

For the target UGDH (UniProt O60701), the log2 fold change is 0.003 (inactive).

As to TUBGCP5 (UniProt Q96RT8), the log2 fold change is -0.209 (inactive).

Turning to TRIM65 (UniProt Q6PJ69), the log2 fold change was 0.051 (inactive).

Turning to TUBB4A (UniProt M0QYM7), the log2 fold change is -0.207 (inactive).

Take TTI2 (UniProt Q6NXR4): the log2 fold change is -0.044 (inactive).

Regarding TEX30 (UniProt Q5JUR7), the log2 fold change was -0.074 (inactive).

Turning to TTC38 (UniProt Q5R3I4), the log2 fold change was -0.001 (inactive).

Regarding TFCP2 (UniProt Q12800), the log2 fold change was 0.044 (inactive).

As for TYW3 (UniProt Q6IPR3), the log2 fold change is 0.082 (inactive).

Consider TK1 (UniProt P04183), for which the log2 fold change was 0.006 (inactive).

Consider UBL4A (UniProt P11441), for which the log2 fold change is -0.029 (inactive).

In the case of TTC27 (UniProt Q6P3X3), the log2 fold change was -0.039 (inactive).

As to TELO2 (UniProt Q9Y4R8), the log2 fold change was -0.073 (inactive).

As for TXNIP (UniProt Q9H3M7), the log2 fold change was 0.056 (inactive).

As for TRAPPC10 (UniProt P48553), the log2 fold change was -0.014 (inactive).
